Bioassay records from PubChem.
Hits are enriched below; roughly 7.3% of the tested compounds scored in any of these assays.
Tau ThT inhib: tau fibrillization inhibition (ThT binding) | P10636 | recombinant tau K18 P301L, heparin-induced fibrillization, ThT fluorescence | Potency, µM (series often up to 57.4 µM), hits mostly inhibitors | hit rate 2.1% among 270,000 | AID 1460; further: nearly all actives have a fitted effect of over 55% in size
Target sequence (P10636 561-689 P618L limits assumed): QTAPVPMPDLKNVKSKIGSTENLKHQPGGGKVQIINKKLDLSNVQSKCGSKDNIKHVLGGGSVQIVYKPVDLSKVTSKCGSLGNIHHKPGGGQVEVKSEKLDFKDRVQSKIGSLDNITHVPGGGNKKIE
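Using a mix of unlabeled (15 uM) and Alexa 594-labeled (0.24 uM) tau K18 P301L, heparin-triggered fibrillization over 6 hr at 37 C was scored by ThT fluorescence.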
RORgamma inh: ROR gamma (mouse) transcription inhibition; hit rate 5.4% among 310,000; AID 2551; P51450; Drosophila S2 Gal4-RORgamma UAS-luciferase reporter, 20 h; Potency, µM (series often up to 53.6 µM), actives largely listed as inhibitors; further: nearly all actives have a fitted effect of over 60% in size
Target sequence (P51450 whole entry, looked up, the tested form may be a part): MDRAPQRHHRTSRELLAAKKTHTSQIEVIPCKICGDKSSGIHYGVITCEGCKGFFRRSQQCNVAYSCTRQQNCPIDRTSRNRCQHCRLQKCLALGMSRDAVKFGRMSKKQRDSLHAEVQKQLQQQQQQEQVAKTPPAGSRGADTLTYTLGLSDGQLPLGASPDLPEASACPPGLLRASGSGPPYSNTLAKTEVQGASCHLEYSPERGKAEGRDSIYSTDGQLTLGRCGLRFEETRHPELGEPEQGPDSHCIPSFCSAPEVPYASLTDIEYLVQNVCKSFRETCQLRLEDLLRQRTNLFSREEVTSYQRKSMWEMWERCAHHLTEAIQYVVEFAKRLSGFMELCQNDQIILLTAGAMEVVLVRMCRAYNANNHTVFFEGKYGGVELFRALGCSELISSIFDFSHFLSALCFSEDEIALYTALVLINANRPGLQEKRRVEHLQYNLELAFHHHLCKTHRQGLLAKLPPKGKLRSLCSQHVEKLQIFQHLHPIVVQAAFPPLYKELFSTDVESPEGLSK
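Read-out: Photinus luciferase luminescence; inhibitors lower reporter signal. Insect Schneider cells with Gal4-ROR gamma fusion under metallothionein promoter, UAS reporter; 700 uM final copper sulfate induction, 20 hr, ambient temperature.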
Gal4-VP16 FLuc: Gal4-VP16 reporter inhibition counter-screen. Drosophila S2 Gal4-VP16 UAS-luciferase, luminescence, 20 h. Potency, µM (top dose mostly 53.6 µM), most hits filed as inhibitors. hit rate 3.5% among 310,000. AID 2546;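 further: Gal4-VP16 expression switched on by copper sulfate through the metallothionein promoter; nearly all actives have a fitted effect of over 50% in size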
Tau fibril FP: tau fibrillization inhibition (FP) | P10636 | K18 P301L tau heparin fibrillization, Alexa594 FP, 6 h | Potency, µM (titrated, usually from 57.7 µM), hits mostly inhibitors | hit rate 0.39% among 280,000 | AID 1468; further: nearly all actives have a fitted effect of over 55% in size
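Read-out: fluorescence polarization of Alexa 594-labeled tau (0.24 uM), 555 nm excitation, 632 nm emission. Mixtures held 15 uM unlabeled K18 P301L, compound and 20 uM heparin, pH 7 acetate buffer, incubated 6 hr at 37 C.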
Tau fluor counter: counter-screen for tau fibril formation inhibitors; tau K18 P301L Alexa594 fluorescence, heparin fibrillization; Potency, µM (highest dose often 57.7 µM); hit rate 0.93% among 280,000; AID 1463; further: nearly all actives have a fitted effect of over 55% in size
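Human tau K18 P301L (15 uM unlabeled, 0.24 uM Alexa 594-labeled) in 100 mM sodium acetate pH 7 with 20 uM heparin, 6 hr at 37 C. ThT 30 uM added, 1 hr ambient; Alexa 594 FP and total fluorescence read at 555/632 nm.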
Each line names hits and unclear results; the compound was inactive in the other large screens; [ ] = remark or other dose. The call rests on the fitted dose curve; in most records, active means well fitted curve in the direction sought with a large enough effect; inconclusive means small, poorly fitted or top-dose-only effect, or another doubt; inactive means no such curve, though single readings can be large; an effect the other way counts as inactive or inconclusive.

C/C(=N\NC(=O)CCc1ccccc1)c1ccc(Br)cc1	none
Brc1ccc2nc(-c3ccncc3)c(NC3CCCC3)n2c1	none
Cc1cc(C)c2c(N)c(C(=O)NN3CC(=O)N(c4ccccc4)CC3=O)sc2n1	none
O=C(NCCn1c(C(F)(F)F)nc2cc(C(F)(F)F)ccc21)[C@H]1CCCN1c1nc(CN2CCCCC2)cs1	none (no result: Tau ThT inhib, Tau fibril FP, Tau fluor counter)
COc1ccc(CC(=O)N/N=C/C=C/c2cccc([N+](=O)[O-])c2)cc1OC	Tau ThT inhib inconclusive
COc1ccc(-c2nc3ccccc3[nH]2)cc1	RORgamma inh 7.9µM, Gal4-VP16 FLuc 8.9µM
COc1ccc(/C=C2\CCC(C3CCCC3)C2=O)cc1 (centres undefined)	none (no result: Tau ThT inhib, Tau fibril FP, Tau fluor counter)
C/C(=N\NC(=S)NCc1ccccc1)c1ccc(Br)cc1	RORgamma inh 0.28µM, Gal4-VP16 FLuc 0.5µM, Tau fluor counter inconclusive
CCN(CC(=O)Nc1ccc(OC)cc1)C(=O)CN1C(=O)NC(C)(c2ccc3ccccc3c2)C1=O (centres undefined)	none (no result: Tau ThT inhib, Tau fibril FP, Tau fluor counter)
O=C(/C=C/Nc1ccc(Nc2ccccc2)cc1)c1cccs1	Tau ThT inhib 1.3µM, Tau fibril FP inconclusive, Tau fluor counter 7.9µM[quencher]
COc1ccc(-c2nc(CCNC(=O)c3ccccc3)cs2)cc1OC	Tau ThT inhib inconclusive (no result: RORgamma inh, Gal4-VP16 FLuc)
Cc1ccc(-c2nc(NC(=O)c3nn(C)cc3[N+](=O)[O-])sc2C)cc1	Tau fluor counter inconclusive
COc1ccccc1NC(=O)Cn1c(C)cc(=O)c2cccc(OC)c21	Tau ThT inhib inconclusive, Gal4-VP16 FLuc 28.2µM
COc1ccc(-c2c(-c3ccc(OCC(=O)NN)cc3O)n[nH]c2C)cc1	RORgamma inh inconclusive, Gal4-VP16 FLuc inconclusive
COc1ccc(COC(=O)N/N=C2/C[C@@H](O)[C@@H](O)[C@@H]3[C@@H]4C(=O)N(C[C@@H]5CCCO5)C(=O)[C@H]4CC[C@H]23)cc1	Tau fibril FP inconclusive
CC(C)COc1ccc(C(=O)CCN2CCCCC2)cc1	Tau ThT inhib inconclusive, RORgamma inh 7.1µM, Gal4-VP16 FLuc 11µM
CC(=O)/C(N)=N/Nc1cccc(Cl)c1	Tau ThT inhib inconclusive, Tau fluor counter inconclusive
COc1cc(Cl)c(C)cc1NC(=O)Cn1ncc2c([nH]c3ccccc32)c1=O	none (no result: RORgamma inh, Gal4-VP16 FLuc)
Cc1ccc(Cn2c(C3CCCN3c3nc(C)cs3)nc3cc(C(F)(F)F)ccc32)cc1 (centres undefined)	RORgamma inh 3.5µM, Gal4-VP16 FLuc inconclusive (no result: Tau ThT inhib, Tau fibril FP, Tau fluor counter)
COC/C=C/C1=CC2=CC(=O)C(C)(OC(=O)c3cnc4ccccc4n3)C(=O)C2=CN1CCN1CCOCC1 (centres undefined)	Tau ThT inhib 16µM, Tau fibril FP inconclusive, Tau fluor counter inconclusive
CC1(C)CC2(CC(c3ccccc3)Oc3cc(O)ccc32)NC(=S)N1 (centres undefined)	RORgamma inh 8.9µM, Gal4-VP16 FLuc 8.9µM
C/C(=N\NC(=O)c1cccc(Br)c1)c1ccccn1	RORgamma inh 0.1µM, Gal4-VP16 FLuc 0.028µM (no result: Tau ThT inhib, Tau fibril FP, Tau fluor counter)
O=C(COc1ccc2oc(-c3ccccc3)cc(=O)c2c1)Nc1ccccc1	Tau ThT inhib inconclusive, RORgamma inh 12.6µM, Gal4-VP16 FLuc inconclusive
CC(C)(C)c1ccccc1OCC(=O)NCc1ccccc1	none (no result: Tau ThT inhib, Tau fibril FP, Tau fluor counter)
Nc1nc(-c2ccccn2)nc(N)c1Cc1ccccc1F	RORgamma inh 6.3µM
CCOC(=O)c1ccc(NC(=S)N2CCSC2c2ccc(OC)cc2)cc1 (centres undefined)	Tau ThT inhib inconclusive, RORgamma inh inconclusive, Gal4-VP16 FLuc inconclusive, Tau fibril FP 25.1µM, Tau fluor counter inconclusive
O=[N+]([O-])c1cc(C(F)(F)F)ccc1N1CCCNCC1	none
CCc1ccc(NS(=O)(=O)c2ccc(OC)c3ncccc23)cc1	none (no result: Tau ThT inhib, Tau fibril FP, Tau fluor counter)
CC1=NOC(=O)/C1=C\c1ccc(-c2cccc(Cl)c2)o1	Tau ThT inhib 15.8µM, RORgamma inh inconclusive, Gal4-VP16 FLuc inconclusive, Tau fluor counter inconclusive
CN1CCN(C(=O)C2CCC(=O)N(Cc3cccc(C(F)(F)F)c3)C2)CC1 (centres undefined)	none (no result: Tau ThT inhib, Tau fibril FP, Tau fluor counter)
C/C(=N/NC(=O)c1ccccn1)c1ccncc1	none (no result: Tau ThT inhib, Tau fibril FP, Tau fluor counter)
CCCCN1C(=O)C2(NNc3ccccc3O2)c2ccccc21 (centres undefined)	Tau ThT inhib 11µM, RORgamma inh inconclusive, Gal4-VP16 FLuc inconclusive, Tau fluor counter 11µM[quencher]
COc1ccccc1NC(=O)CSC(N)=O	Tau ThT inhib 31.6µM, Tau fibril FP inconclusive
CC1=NOC(=O)/C1=C\c1ccc(-c2ccc(Cl)c(C(=O)O)c2)o1	Tau ThT inhib inconclusive
CCOc1ccc2nc(NC(=O)C(NS(=O)(=O)c3cccc4nsnc34)C(C)C)sc2c1 (centres undefined)	Tau ThT inhib inconclusive, RORgamma inh 16µM, Gal4-VP16 FLuc inconclusive
COCCCNC(=O)C(=O)N/N=C/c1cc2c(cc1Br)OCO2	none
N#C/C(=C\c1c(Oc2ccccc2F)nc2ccccn2c1=O)C(=O)NC1CCS(=O)(=O)C1 (centres undefined)	none (no result: Tau ThT inhib, Tau fibril FP, Tau fluor counter)
CCc1ccc(NC(=O)CN(N=Nc2nonc2C)c2nonc2C)cc1	RORgamma inh 3.98µM, Gal4-VP16 FLuc inconclusive
O=c1[nH]c(/C=C\c2cccnc2)c([N+](=O)[O-])c(=O)[nH]1	none
CCOC(=O)c1ccc(NC(=S)N2CCN(C)CC2)cc1	Gal4-VP16 FLuc inconclusive (no result: Tau ThT inhib, Tau fibril FP, Tau fluor counter)
CCOC(=O)c1cccc(NC(=S)NCc2ccc(C)cc2)c1	RORgamma inh 10µM, Gal4-VP16 FLuc inconclusive, Tau fibril FP inconclusive, Tau fluor counter inconclusive
Cc1csc(NC(=O)CSc2nc(=O)[nH]c3c2CCCC3)n1	none (no result: Tau ThT inhib, Tau fibril FP, Tau fluor counter)
CC(=O)c1cc(-c2ccccc2)n(CCC(=O)Nc2cc(C)cc(C)c2)c1C	none (no result: RORgamma inh, Gal4-VP16 FLuc)
CCCc1ncc(C(O)(c2ccccc2)c2ccccc2)n1C	RORgamma inh 14µM
